Laboratory results as given in PubChem BioAssay (EPA / NIEHS).
Active and inactive are the calls of the source. The calls were made as follows: active = hit-call score of the fitted dose curve at least 0.9, where 1 is the maximum; inactive = score below 0.9.

These compounds were tested on TTR (gene 7276) (assay: CCTE_GLTED_hTTR_0.125uM: CCTE's human Transthyretin (hTTR) Inhibition Assay, with 0.125uM TTR, Great Lakes Toxicology and Ecology Division (GLTED) Lab (AID 2284431)).
Summary of the method: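 Cell-free displacement of the fluorescent probe ANSA from human TTR (0.125uM) after 2 h incubation with test chemical. Fluorescence read at 380 nm excitation/475 nm emission; loss of signal fitted relative to DMSO baseline.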
For COP(=S)(OC)Oc1ccc([N+](=O)[O-])c(C)c1, the AC50 was 8.85 µM (active).
With CCOP(=O)(OCC)Oc1nc(Cl)c(Cl)cc1Cl the AC50 was 0.395 µM (active).
In the case of O=C1C2CC=CCC2C(=O)N1SC(Cl)(Cl)Cl (centres undefined), the AC50 is reported as 21.1 µM (active).
For CC(C)NC(=O)N1CC(=O)N(c2cc(Cl)cc(Cl)c2)C1=O, the AC50 was 2.51 µM (active).
N#Cc1c[nH]cc1-c1cccc2c1OC(F)(F)O2 was tested, and the AC50 was 0.5 µM (active).
With CCOc1nc(C(Cl)(Cl)Cl)ns1 the AC50 was 5.26 µM (active).
Cn1c(-c2ccccc2)cc(-c2ccccc2)[n+]1C was tested, and the AC50 was 27.8 µM (active).
COc1cc(Cl)c(OC)cc1Cl was tested, and the AC50 was 4.26 µM (active).
CO/N=C(/C1=NOCCO1)c1ccccc1Oc1ncnc(Oc2ccccc2Cl)c1F was tested, and the AC50 was 5.22 µM (active).
